Measurements published in PubChem BioAssay (NCATS).
Records with an inconclusive call do not appear. The source made the active and inactive calls. Calls come from the whole dose curve; as a rule, active = well fitted curve in the direction sought with a large enough effect; inconclusive = small, poorly fitted or top-dose-only effect, or another doubt; inactive = no such curve, though single readings can be large; an effect the other way counts as inactive or inconclusive.

Experiments:
[1] = qHTS for Inhibitors of Plasmodium falciparum (DD2) proliferation (AID 504314);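 note: parasite DNA measured by SYBR Green fluorescence after red cell lysis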
Summary of the method: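 Quantitative HTS growth inhibition: SYBR Green I binding to parasite DNA after 72 h drug exposure of infected erythrocytes (0.3% parasitemia, 2.5% hematocrit). Signals normalized per plate to inhibitor and vehicle wells.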

[2] = qHTS for Inhibitors of Plasmodium falciparum (GB4) proliferation (AID 504315); note: nearly all actives have a fitted effect of over 50% in size
Summary of the method: (§1)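 Erythrocytes infected with P. falciparum line (0.3% parasitemia, 2.5% hematocrit final) incubated with compounds 72 h at 37 °C, 5% CO2; SYBR Green lysis buffer added, fluorescence read next day. Normalized to 0.29 uM artemisinin and DMSO.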

[3] = qHTS for Inhibitors of Plasmodium falciparum (7G8) proliferation (AID 504316); note: series mostly up to about 6.7 µM; nearly all actives have a fitted effect of over 65% in size
Summary of the method: as §1

[4] = qHTS for Inhibitors of Plasmodium falciparum (HB3) proliferation (AID 504318); note: nearly all actives have a fitted effect of over 60% in size
Summary of the method: as §1

[5] = qHTS for Inhibitors of Plasmodium falciparum (CP250) proliferation (AID 504320)
Summary of the method: as §1

Measured: Potency

COC(=O)C1=C(C(=O)OC)[C@@H]2N(C)c3ccccc3[C@@]23C[C@@H](C(=O)OC)N(C(C)=O)C3=N1
inactive: all assays above

COC(=O)CCC(=O)OC1(C)C(=O)C=C2C=C(C3CC3)N(C3CCCC3)C=C2C1=O (configuration not stated)
inactive: all assays above

CCOC(=O)CN1C(=O)N[C@@H](c2ccco2)C(C(=O)OC)=C1C
inactive: all assays above

COC/C=C/C1=CC2=CC(=O)C(C)(OC(=O)c3cnc4ccccc4n3)C(=O)C2=CN1CCc1ccccn1 (configuration not stated)
inactive: all assays above

COC/C=C/C1=CC2=CC(=O)C(C)(OC(=O)c3cnc4ccccc4n3)C(=O)C2=CN1CC1CC1 (configuration not stated)
inactive: all assays above

CCCCC1=CC2=CC(=O)C(C)(OC(=O)CC)C(=O)C2=CN1C1CCCCC1 (configuration not stated)
inactive: all assays above

CC#CCN1c2ccccc2[C@]23C[C@@H](C(=O)OC)N(S(=O)(=O)c4cccs4)C2=NC(C(=O)OC)=C(C(=O)OC)[C@H]13
inactive: all assays above

CCCCC1=CC2=C(c3ccco3)C(=O)C(C)(OC(=O)c3ccc(OC)cc3)C(=O)C2=CN1CC(C)C (configuration not stated)
inactive: all assays above

CCOC(=O)NN=C1C[C@@H](O)[C@@H](O)[C@@H]2[C@H]3C(=O)N([C@@H](C)c4ccccc4)C(=O)[C@@H]3CC[C@@H]12
inactive: all assays above

COC(=O)N[C@@H](c1cccc(C)c1)[C@]1(C(C)=O)CCCC1=O
inactive: all assays above

CCC(=O)OC1(C)C(=O)C=C2C=C(CCCCNC(=O)OC(C)(C)C)OC=C2C1=O (configuration not stated)
inactive: all assays above

COC/C=C/C1=CC2=CC(=O)C(C)(OC(=O)c3cnc4ccccc4n3)C(=O)C2=CN1C1CC1 (configuration not stated)
inactive: all assays above

COC/C=C/C1=CC2=CC(=O)C(C)(OC(=O)c3cnc4ccccc4n3)C(=O)C2=CN1Cc1ccc(OC)cc1 (configuration not stated)
inactive: all assays above

CCN1C(=O)N[C@@H](c2ccccc2)[C@H](C(C)=O)[C@H]1C
inactive: all assays above

CCN1C(=O)N[C@@H](c2cccc(C(F)(F)F)c2)[C@@H](C(=O)OC)[C@H]1C
inactive: all assays above

CCCCC1=CC2=CC(=O)C(C)(OC(=O)CC)C(=O)C2=CN1C(CO)CO (configuration not stated)
inactive: all assays above

C=CCN1c2ccccc2[C@]23C[C@@H](C(=O)OC)N(C(=O)c4ccco4)C2=NC(C(=O)OC)=C(C(=O)OC)[C@H]13
inactive: all assays above

C[C@H]1Cc2c(-c3ccccc3)nc3c(c2CO1)CN(C(=O)c1ccco1)CC3
inactive: all assays above

C=C(C(C)=O)C(O)C=Cc1ccco1 (configuration not stated)
inactive: all assays above

COc1ccc(NC(=O)N2CCc3nc(COc4ccccc4)c4c(c3C2)CO[C@@H](C)C4)cc1
inactive: all assays above

COC(=O)C1=C(C(=O)OC)[C@@H]2N(Cc3ccccc3)c3ccccc3[C@@]23C[C@@H](C(=O)OC)N(C(=O)c2ccco2)C3=N1
inactive: all assays above

CC#CCN1c2ccccc2[C@]23C[C@@H](C(=O)OC)N=C2NC(C(=O)OC)=C(C(=O)OC)[C@H]13
inactive: all assays above

COc1ccc(-c2nc3c(c4c2C[C@H](c2ccccc2)OC4)CN(C(=O)NCCc2c[nH]c4ccccc24)CC3)c(C)c1
inactive: all assays above

COC(=O)CC1c2ccccc2C=C(C)N1C(=O)OC (configuration not stated)
inactive: all assays above

CC1(OC(=O)c2cnc3ccccc3n2)C(=O)C=C2C=C3CCCN3C=C2C1=O (configuration not stated)
inactive: all assays above

CC#CCN1c2ccccc2[C@]23C[C@@H](C(=O)OC)N(C(=O)COCc4ccccc4)C2=NC(C(=O)OC)=C(C(=O)OC)[C@H]13
inactive: all assays above

CC(=O)C1=C(C)N(Cc2ccccc2)C(=O)N[C@H]1c1cccc(F)c1
inactive: all assays above

COC(=O)C1=C(C)N(Cc2ccccc2)C(=S)NC1c1cccc(F)c1 (configuration not stated)
inactive: all assays above

COc1ccc(N2C=C3C(=O)C(C)(OC(=O)CCc4ccccc4)C(=O)C=C3C=C2c2ccc(C#N)cc2)cc1 (configuration not stated)
inactive: all assays above

COCC(=O)N1CCc2nc(-c3ccc(OC)cc3C)c3c(c2C1)CO[C@@H](c1ccccc1)C3
inactive: all assays above

COC(=O)CCC(=O)OC1(C)C(=O)C2=CN(CC3CC3)C(c3ccc(OC)cc3)=CC2=C(Br)C1=O (configuration not stated)
inactive: all assays above

COC/C=C/C1=CC2=CC(=O)C(C)(OC(=O)c3cnc4ccccc4n3)C(=O)C2=CN1c1ccccc1 (configuration not stated)
inactive: all assays above

COC(=O)C1=C(C(=O)OC)[C@@H]2N(C)c3ccc(OC)cc3[C@@]23C[C@@H](C(=O)OC)N(C(=O)C2CCC2)C3=N1
inactive: all assays above

COC/C=C/C1=CC2=CC(=O)C(C)(OC(=O)c3cnc4ccccc4n3)C(=O)C2=CN1C1CCCCC1 (configuration not stated)
inactive: all assays above

CC1(OC(=O)CCc2ccccc2)C(=O)C=C2C=C(c3ccc(C#N)cc3)N(CCc3ccccn3)C=C2C1=O (configuration not stated)
inactive: all assays above

CCN1C(=O)NC(c2ccc(Br)cc2)C(C(=O)OC)=C1C (configuration not stated)
inactive: all assays above

COCCN1C(=O)N[C@@H](c2ccccc2)[C@H](C(=O)OC)[C@H]1C
inactive: all assays above

COC(=O)C1=C(C)N(Cc2ccccc2)C(=O)N[C@H]1c1cccs1
inactive: all assays above

CCCCC1=CC2=C(c3ccco3)C(=O)C(C)(OC(=O)c3ccc(OC)cc3)C(=O)C2=CN1CCCCO (configuration not stated)
inactive: all assays above

C=CCN1c2ccccc2[C@]23C[C@@H](C(=O)OC)N(C(=O)CC(C)C)C2=NC(C(=O)OC)=C(C(=O)OC)[C@H]13
inactive: all assays above

COC(=O)C1=C(C(=O)OC)[C@@H]2N(C)c3ccccc3[C@@]23C[C@@H](C(=O)OC)N(C(=O)CC(C)C)C3=N1
inactive: all assays above

COC(=O)C1=C(C(=O)OC)[C@@H]2Nc3ccccc3[C@@]23C[C@@H](C(=O)OC)N(S(=O)(=O)c2ccc(C)cc2)C3=N1
inactive: all assays above

CCN1C(=O)N[C@@H](CCc2ccccc2)[C@H](C(=O)OC)[C@H]1C
inactive: all assays above

C=CCOC(=O)N[C@@H](c1ccc(Br)cc1)C(C(C)=O)C(C)=O
inactive: all assays above

CCOC(=O)C=CCCCC=CC(=O)c1ccccc1
inactive: all assays above

COC(=O)C1=C(C)N(Cc2ccccc2)C(=O)N[C@H]1c1ccco1
inactive: all assays above

COC(=O)CCC(=O)OC1(C)C(=O)C2=CN(Cc3ccccc3)C(c3ccc(OC)cc3)=CC2=C(Br)C1=O (configuration not stated)
inactive: all assays above

CCCCc1nc2c(c3c1C[C@H](C)OC3)CN(C(=O)NCc1ccco1)CC2
inactive: all assays above

COCCN1C(=O)N[C@@H](c2cccc(F)c2)C(C(C)=O)=C1C
inactive: all assays above

COC(=O)CCC(=O)OC1(C)C(=O)C2=CN(CC(C)C)C(c3ccc(OC)cc3)=CC2=C(Br)C1=O (configuration not stated)
inactive: all assays above

CCN1C(=O)N[C@@H](c2ccco2)C(C(C)=O)=C1C
inactive: all assays above

CCN(CC)CCCN1C=C2C(=O)C(C)(OC(=O)C3CCCC3)C(=O)C(c3ccccc3)=C2C=C1CCCC(=O)OC (configuration not stated)
inactive: all assays above

CCOC(=O)CN1C(=O)N[C@@H](c2cccc(F)c2)C(C(C)=O)=C1C
inactive: all assays above

CC(=O)Nc1ccc(S(=O)(=O)N2CCc3nc(COc4ccccc4)c4c(c3C2)CO[C@@H](C)C4)cc1
inactive: all assays above

CCN1C(=O)N[C@@H](c2ccco2)C(C(=O)OC)=C1C
inactive: all assays above

COC(=O)CCCC1=CC2=C(c3ccccc3)C(=O)C(C)(OC(=O)C3CCCC3)C(=O)C2=CN1CCc1ccccn1 (configuration not stated)
not listed: [4]
inactive: all other assays above

COc1cccc(CC(=O)N2CCc3nc(-c4ccccc4)c4c(c3C2)CO[C@@H](C)C4)c1
not listed: [4]
inactive: all other assays above

CCCCC1=CC2=CC(=O)C(C)(OC(=O)CC)C(=O)C2=CN1Cc1ccco1 (configuration not stated)
inactive: all assays above

CC1(OC(=O)CCc2ccccc2)C(=O)C=C2C=C(c3ccc(C#N)cc3)N(C3CC3)C=C2C1=O (configuration not stated)
inactive: all assays above

CCN1C(=O)N[C@@H](c2cccc(F)c2)C(C(=O)OC)=C1C
inactive: all assays above

COC(=O)CCCC1=CC2=CC(=O)C(C)(OC(=O)c3cccs3)C(=O)C2=CN1c1ccccc1 (configuration not stated)
inactive: all assays above

CC[C@H](C)[C@@H](NC(=O)O[C@@H]1C(=O)c2cc(Br)ccc2O[C@H]1c1cccc(OC)c1)C(=O)OC
inactive: all assays above

CC(C)C(=O)N[C@@H]1CCCN1C(=O)C=Cc1ccccc1
not listed: [4]
inactive: all other assays above

COC(=O)CCCC1=CC2=CC(=O)C(C)(OC(=O)c3cccs3)C(=O)C2=CN1c1cccc(C#N)c1 (configuration not stated)
not listed: [4]
inactive: all other assays above

CCOC(=O)CN1C(=O)N[C@@H](c2cccs2)C(C(=O)OC)=C1C
inactive: all assays above

CCN1C(=O)N[C@H](c2ccccc2)C(C(C)=O)=C1C
inactive: all assays above

CCOC(=O)CN1C(=O)N[C@@H](c2ccccc2)[C@H](C(=O)OC)[C@H]1C
not listed: [4]
inactive: all other assays above

COCCN1C(=O)N[C@@H](c2cccc(C(F)(F)F)c2)[C@@H](C(=O)OC)[C@H]1C
not listed: [4]
inactive: all other assays above

COC(=O)C1=C(C(=O)OC)[C@@H]2N(C)c3ccc(OC)cc3[C@@]23C[C@@H](C(=O)OC)N(C(=O)COCc2ccccc2)C3=N1
not listed: [4]
inactive: all other assays above

CCOC(=O)CCCNC(=O)N1CCc2nc(-c3ccccc3)c3c(c2C1)CO[C@@H](C)C3
inactive: all assays above

CCOC(=O)CNC(=O)O[C@@H]1C(=O)c2cc(OC)ccc2O[C@H]1c1ccc(OC)c(Br)c1
not listed: [4]
inactive: all other assays above
